The whole screen tested about 320,000 compounds, of which about 22,000 (6.9%) were called active. Another 27% or so got no clear call; they are omitted. Calls follow the shape of the dose curve; as a rule, active = well fitted inhibition curve with a large enough effect; inconclusive = small, poorly fitted or top-dose-only effect, or another doubt; inactive = no such curve, though single readings can be large or run the other way. The sample as a whole holds a higher share of actives than the screen did.
assay: Primary qHTS for delayed death inhibitors of the malarial parasite plastid, 96 hour incubation; details: P. falciparum luciferase reporter growth; series mostly up to 28.7 µM; activity change, negative = inhibition: at the top concentration
Text: The goal of this screen is to discover new antimalarial compounds that act by inhibiting the development of the apicoplast in the malarial parasite Plasmodium falciparum. The biochemical processes that make this organelle essential for erythrocytic stage parasites are not well understood. However, antibiotics such as azithromycin and tetracycline, which target the apicoplast translational machinery, have a potent antimalarial effect.
We have developed a cell-based assay that measures parasite growth based on the expression of an integrated copy of a firefly luciferase reporter. To detect small molecules that cause this "delayed death" phenotype, erythrocytes infected with the luciferase-expressing parasites were incubated with compounds for either one or two generations, corresponding to 48 and 96 hours, respectively. Compounds that inhibit parasite growth in the second generation, but not the first, should be enriched in antimalarials that target the apicoplast. Growth inhibition is detected by a decrease in luciferase activity.
Assay Provider: David Fidock and Eric Ekland, Columbia University
Keywords: NIH Roadmap, MLPCN, MLI, MLSMR, qHTS, NCGC, qHTS, malaria, luciferase, viability
Four microliters of infected erythrocytes (2% hematocrit, 0.05% parasitemia final concentration) in culture medium were dispensed and the plates incubated for 96 hours at 37 C in 5% CO2. Two microliters of luciferase detection reagent was added and luminescence was detected by a ViewLux (PerkinElmer) reader.
% is scaled to controls: 0 for no effect and ±100 for the full control effect; potency is read from the fitted curve at half-maximal effect.

Structure (SMILES) | activity change, negative = inhibition | Potency
COc1ccc2cc(C3=CC(=O)C[C@H](c4ccc5c(c4)OCO5)C3)ccc2c1 | -36.2% (inactive) | –
O=C(Nc1cccnc1)c1cc([N+](=O)[O-])ccc1Cl | -2.06% (inactive) | –
O=C(CN1CCN(S(=O)(=O)/C=C/c2ccccc2)CC1)Nc1ccc(N2CCOCC2)cc1 | -2.43% (inactive) | –
Cc1cccc(C)c1NC(=O)CCCSc1nnc(-c2ccco2)n1-c1ccccc1 | 22.3% (inactive) | –
Cn1nc(C(F)(F)F)c(C(=O)Nc2cccc(C(F)(F)F)c2)c1SCc1ccc(Cl)cc1 | – | 2.62 µM (active)
CCOc1ccc(N(CC(=O)Nc2ccccc2F)S(=O)(=O)c2c(C)[nH]c(=O)[nH]c2=O)cc1 | 10.6% (inactive) | –
O=C(N/N=C/c1coc2ccccc2c1=O)c1cc2ccccc2o1 | 1.51% (inactive) | –
O=C1c2ccccc2C(Nc2ccc3c(c2)OCCO3)N1Cc1ccco1 (configuration not stated) | – | 4.65 µM (active)
COc1cccc(NC(=O)N2C3CCCC2CC(NC(C)=O)C3)c1 (configuration not stated) | -17.1% (inactive) | –
CN(CC(=O)NCCc1ccc(F)cc1)CC(=O)Nc1ccc(F)c(F)c1F | -6.33% (inactive) | –
CCn1ccnc1CNC(=O)CC1C(=O)NCCN1Cc1ccc(F)cc1Cl (configuration not stated) | -5.79% (inactive) | –
O=C1N=C(N2CCCC2)S/C1=C\c1cccc(Br)c1 | -20.9% (inactive) | –
Cc1cccc(N(C)C(=O)c2cc(S(=O)(=O)N3CCCCC3)c[nH]2)c1 | -0.248% (inactive) | –
CN(C)c1nc(NN)nc(Nc2ccc(F)cc2)n1 | 1.79% (inactive) | –
CN(C(=O)COc1ccccc1)c1nnc(-c2ccncc2)s1 | – | 4.15 µM (active)
O=C(Nc1ccccc1)N(Cc1cccnc1)Cc1ccco1 | -7.92% (inactive) | –
CN(C)CCNc1ccc(-c2n[nH]c(=O)c3ccccc23)cc1[N+](=O)[O-] | 0% (inactive) | –
O=C(NCc1ccccc1)c1onc(CSc2nc3ccccc3[nH]2)c1C(=O)NCc1ccccc1 | – | 1.85 µM (active)
CCC1CCCCN1C(=S)Nc1ccc(SC(F)F)cc1 (configuration not stated) | -14.4% (inactive) | –
CCOC(=O)N1CCN(C(=O)C2CC(c3ccc(F)cc3)=NO2)CC1 (configuration not stated) | – | 4.65 µM (active)
CC(C)NC(=O)NNc1c(Cl)cncc1Cl | 23% (inactive) | –
O=C(c1ccc(F)cc1)n1c(=S)nc2ccccn21 | 135% (inactive) | –
COC(=O)c1ccc(NS(=O)(=O)c2cc3c4c(c2)C(C)C(=O)N4CCC3)cc1 (configuration not stated) | 4.26% (inactive) | –
O=C(CC(=O)N/N=C\c1ccc(F)cc1)NCCc1ccccc1 | 2.04% (inactive) | –
COc1cccc2c(=O)n(CC(=O)N3CCCCCC3)ccc12 | -12.4% (inactive) | –
Cc1ccc(C(=O)C[n+]2cc(-c3ccccc3)n3c2CCCCC3)cc1 | – | 0.415 µM (active)
COc1ccc(/C=C/C(=O)c2ccc(OC)cc2O)cc1 | 0.573% (inactive) | –
